The other results are listed elsewhere or left out. Activity calls are given as the source filed them.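 How the source made its calls: active means potency below 100 µM; inconclusive means dose-dependent response but potency above 100 µM; inactive means the rest.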
The compounds below were run against 4'-phosphopantetheinyl transferase ffp (Bacillus subtilis) (UniProt Q9F4F7) (assay: Gel-Based Assay for Inhibitors of Bacillus subtilis Sfp phosphopantetheinyl transferase (PPTase)). Conditions: purified Sfp, gel-based phosphopantetheinylation read-out.
4'-phosphopantetheinyl transferase ffp (Bacillus subtilis), sequence (Q9F4F7 whole entry, looked up): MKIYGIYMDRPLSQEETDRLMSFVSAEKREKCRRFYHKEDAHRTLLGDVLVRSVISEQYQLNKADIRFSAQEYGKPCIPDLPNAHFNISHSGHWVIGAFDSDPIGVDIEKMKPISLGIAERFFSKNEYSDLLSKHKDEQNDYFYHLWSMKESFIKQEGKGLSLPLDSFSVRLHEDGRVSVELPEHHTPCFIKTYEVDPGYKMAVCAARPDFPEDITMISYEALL
Text: The covalent attachment of a phosphopantetheinyl (4'-PP) arm to a variety of synthases and other proteins is a key posttranslational protein modification. The 4'-PP is installed on the proteins post-translationally from coenzyme A (CoA) on a conserved serine residue by action of phosphopantetheinyl transferase (PPTase) enzymes. Phosphopantetheinylation is essential for synthase activity, and removal of the PPTase gene precludes natural product synthesis in microorganisms, or in the case of fatty acid biosynthesis, renders the organism unviable. PPTase enzymes belong to a distinct structural superfamily. Within bacteria, these enzymes are grouped into two classes based upon primary structure, the AcpS-Type and Sfp-Type PPTases. […]
In this assay, compounds were evaluated by monitoring of fluorescence transfer to whole carrier protein substrates via polyacrylamide gel electrophoresis. […]
A DMSO solution of confirmed hits (0.5 microL) was added to a 1.33X enzyme solution (15 microL, containing 26.6 nM Sfp, 66 mM HEPES, 13.3 mM MgCl2, 0.0133% NP-40, 0.133% BSA, pH 7.6). […] Following the run, gels were imaged with a Chemi-Doc Plus imager (Bio-Rad, Hercules, CA) and band intensity quantified using the ImageJ software package. […]
`CCCOC(=O)Nc1sc2c(c1C(=O)OCC)CCC2` was tested, and the outcome was “inactive”. `Cc1nn2c(c1-c1ccccc1)N=C(c1ccco1)CC2c1ccccc1` (configuration not stated) was tested, and the outcome was “inactive”.

Reference: PubChem BioAssay AID2707 (National Center for Advancing Translational Sciences (NCATS), 2010)
